Bioassay records (PubChem BioAssay)
aSyn 5UTR act: Activators working through SNCA 5'UTR binding (MLPCN); alpha-synuclein 5'UTR reporter, activators screen; activity score, % (tested at 7.5 µM), hits read low; 7.1% of 300,000 active; in the data active = activity score below about -60%
An asterisk follows results filed as active. Only a sample is shown.

SMILES	aSyn 5UTR act
Cc1ccc(CNc2nc(Cl)c(C#N)s2)cc1	-146.3*
COc1ccc(-c2nc(N/N=C(\C)c3ccc(O)cc3)c3ccccc3n2)cc1	-91.6*
Clc1ccc(SCc2nc3ccccc3[nH]2)cc1	-112.1*
O=C(NC1=NCCS1)c1ccc(Cl)c(Cl)c1	-101.4*
CC(C)(C)c1ccc(-c2csc(NNC3=NCCCCC3)n2)cc1	-78.3*
CCCS/C(N)=N/N=C/c1cc(C)ccc1O	-137.5*
Nc1ccc2nc(CCc3ccccc3)[nH]c2c1	-68.0*
Cc1ccc2sc(N3CCN(C(=O)c4ccc([N+](=O)[O-])o4)CC3)nc2c1C	-75.6*
CCNc1oc(-c2cccc3ccccc23)nc1C#N	-88.1*
O=C(c1ccc2c(Cl)c3c(nc2c1)CCCC3)N1CCC(N2CCCCC2)CC1	-89.0*
COc1cccc2sc(N(CCCN(C)C)C(=O)c3ccc(S(=O)(=O)N4CCCc5ccccc54)cc3)nc12	64.1
CCOC(=O)C1(Cc2cccc(OC)c2)CCCN(C(=O)CCN2CCCO2)C1 (stereo not drawn)	-111.9*
Cc1ccc(NC(=O)Nc2ccc(F)cc2)nc1	-108.2*
CCc1nnc(NC(=O)c2ncc(Cl)c(Cl)c2Cl)s1	-61.7*
c1ccc2nc(-c3nccs3)ccc2c1	-126.1*
COc1ccc(OC)c(-c2nnc(-c3ccc(C)o3)o2)c1	-63.3*
Cc1cc(N2CCN(C)CC2)nc2ccc(NC(=S)N3CCCCC3)cc12	-84.7*
O=C(Nc1ccc(N2CCCC2)cc1)C(Cl)c1ccccc1 (stereo not drawn)	-107.8*
COc1cccc2c1C(=O)c1c(O)c3c(c(O)c1C2=O)C[C@@](O)(C(=O)CO)C[C@@H]3O[C@H]1C[C@H](N)[C@@H](O)[C@H](C)O1	109.3
N#C/C(=N\Nc1cccc(F)c1)C(=N)N1CCCCCC1	-94.9*
Cc1ccn(-c2ccc(NC(=O)c3cccs3)cc2)n1	-63.0*
Cc1ccc(OCC(=O)N2CCCCC2)c(Br)c1	-125.3*
O=c1c2ccccc2sc2ccc(Cl)cc12	-106.0*
COc1ccc(/C=C2\SC(=O)N(CCNC(=O)CCS(=O)(=O)c3ccc(C)cc3)C2=O)cc1	-64.1*
N/C(=N\OC(=O)c1cccs1)c1ccc(Cl)cc1	-104.0*
SMILES	aSyn 5UTR act
COc1cc(-c2noc(C)c2C#Cc2ccccn2)cc(OC)c1OC	85.8
O=C1CNC(=S)N1c1nc2ccccc2s1	40.7
Cc1nn(C)c(C)c1CNC(=O)Nc1ccc(Cl)cc1	-88.7*
COc1cccc(Nc2cc(C)c3ccccc3n2)c1	-62.7*
COc1ncnc2c1oc1ccccc12	-71.0*
O=C(CSc1cn(Cc2ccccc2)c2ccccc12)N1CCOCC1	-129.4*
CN(C(=O)c1ccc2c(Cl)c3c(nc2c1)CCC3)c1ccccc1	-223.0*
ClCc1csc(N/N=C/c2cccs2)n1	-72.1*
Cc1cccn2c(=O)c3cc(C(=O)NCC4CCCO4)c(=N)n(CCc4ccccc4)c3nc12 (stereo not drawn)	-100.8*
CCCc1cc(=O)n2[nH]c(-c3ccc(C)cc3)cc2n1	-128.9*
COc1ccccc1-n1cc2ccc([N+](=O)[O-])cc2n1	-118.7*
Cc1c(C(=O)NC2CCC(C)CC2)oc2ccccc12 (stereo not drawn)	-143.0*
c1ccc(Sc2ncnc3c2oc2ccccc23)nc1	-194.6*
CC(C)c1ccc2oc(-c3ccc(NC(=O)c4ncn[nH]4)cc3)nc2c1	-79.8*
Cc1cccc(NC(=O)c2ccccc2O)c1C	-173.9*
CN1CCN(c2ccc(NC(=O)c3cccs3)cc2)CC1	-87.6*
O=S(=O)(Nc1ccc(-c2nc3cccnc3s2)cc1)c1ccccc1F	-84.0*
CCS(=O)(=O)n1nc(-c2ccc(Cl)cc2)nc1SCc1ccccc1	-109.6*
O=C(Nc1ccc2c(c1)OCCO2)C(=S)NCc1ccccc1	-96.3*
C=CCSC1=NNC(c2ccc(C(C)(C)C)cc2)=NN1	-89.5*
CC(=O)Nc1nc(C)c(-c2nc3ccc([N+](=O)[O-])cc3[nH]2)s1	-81.0*
COCCNC(=O)c1c[nH]c2ccc(S(=O)(=O)N3CCc4ccccc43)cc2c1=O	61.2
O=C1CCN(Cc2ccccc2)CCN1CCSc1ccccc1	-77.9*
CN(C)CC(CCC(CN(C)C)C(O)(c1ccccc1)c1ccccc1)C(O)(c1ccccc1)c1ccccc1 (stereo not drawn)	101.2
CCCCc1ccc(NC(=S)Nc2ccc(Cl)c(S(=O)(=O)N(C)C)c2)cc1	-68.0*
SMILES	aSyn 5UTR act
Fc1ccccc1-c1ccc(/C=N/Nc2nc3ccccc3[nH]2)o1	-216.8*
c1ccc2cc(Sc3ncnc4c3oc3ccccc34)ccc2c1	-70.6*
O=C(N/N=C/c1ccc(OCc2ccccc2)cc1)c1cc[n+](Cc2ccccc2)cc1	-76.6*
CCn1c(C)nc2cc(C(=O)N/N=C/c3ccccc3C)ccc21	-141.9*
CC(/C=C/c1ccccc1)=N/NC(=O)c1cnccn1	-119.6*
CCCC(=O)n1nc(-c2ccc(C)cc2)nc1NCc1ccco1	-88.1*
CCOc1ccc(N=C/C=C/c2ccccc2)c(O)c1	-67.4*
c1ccc2nc(-c3ccc(N4CCOCC4)cc3)ccc2c1	103.7
CCOc1cc(/C=C\[N+](=O)[O-])ccc1OCC(=O)Nc1ccccc1C	-79.8*
O=C(COc1ccc(/C=N/NC(=O)c2ccccc2O)cc1)Nc1ccccc1	-126.4*
CC(=O)Nc1ccc2nc(SCC(=O)Nc3ccc(N4CCOCC4)c(Cl)c3)sc2c1	-142.4*
Cn1cc(C(=O)c2ccc(Cl)cc2Cl)cc1C(=O)N/N=C(\N)COc1ccc(Cl)cc1Cl	64.9
O=C(O)c1cc(N/N=C/c2ccc(OCc3ccccc3)cc2)ccc1Cl	-172.0*
CC1(C)CNc2cc(N)ccc2S1	-73.5*
Cn1cccc1C(=O)C(=O)Nc1ccccc1C(F)(F)F	-129.7*
Cc1c(C(=O)OC(C)C)sc(N)c1C(=O)OC(C)C	-119.7*
COC(=O)c1ccc(COc2ccc(/C=N/Nc3cccc(C(=O)O)c3)cc2)cc1	-84.4*
CCN(CC)c1ccc(/C=N/NC(=O)c2cnccn2)cc1	-84.7*
Cc1ccc(C(=O)c2nc3c(n2O)CCCC3)cc1	-86.3*
Cc1ccccc1N=Nc1ccc(O)c2ncccc12	54.3
N/C(Cc1cccs1)=N\OC(=O)COc1ccccc1	-77.3*
CCOc1cc(/C=C\c2[nH]c(=O)[nH]c(=O)c2[N+](=O)[O-])ccc1OC(C)CC (stereo not drawn)	-67.0*
CC(Oc1ccc(Cl)cc1Cl)C(=O)Nc1cccc(O)c1 (stereo not drawn)	-62.4*
O=C(c1ccccc1)c1ccc2c(c1)OCCCO2	-63.6*
C=CCN=C1NN=C(c2cc(C)n(CCOC)c2C)CS1	85.8
SMILES	aSyn 5UTR act
C/C(=N/Nc1ccc([N+](=O)[O-])cc1)c1ccc(C)cc1C	-89.1*
COc1cc(/C=C/C(=O)c2ccc(C)cc2)ccc1OCC#N	-100.3*
O=C(Cc1ccccc1)c1ccc(Cl)cc1	-72.7*
CCCCN(CC)C(=O)c1cc2cc3ccc(Cl)cc3nc2o1	-87.4*
O=C(/C=C/c1ccc(Cl)cc1Cl)c1ccc[nH]1	-138.8*
CCSc1nnc(NC(=O)c2ccccc2C)s1	-117.2*
CN(N=Nc1ccc([N+](=O)[O-])cc1)c1ccccc1	-111.7*
C(C#CCCCCCCCCC[n+]1ccccc1)#CCCCCCCCCC[n+]1ccccc1	73.3
Cc1cc(-c2cccc([N+](=O)[O-])c2)nc2ccc3ccccc3c12	-107.6*
